# Measurements as given in PubChem BioAssay (EPA / NIEHS).
# Records with an inconclusive call do not appear. Activity calls are given as the source filed them. How the source made its calls, unless noted: active means hit-call score of the fitted dose curve at least 0.9, where 1 is the maximum; inconclusive means response in the unintended direction; inactive means score below 0.9.
# Columns and labels:
# [1] = target: human CYP2C9, CYP2C9 (gene 1559) (UniProt P11712); test: NVS_ADME_hCYP2C9: NovaScreen (NVS) CYP450-related Enzyme Activity (ADME) Assay for human CYP2C9 (AID 2283108)
# Outline: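 Recombinant human CYP2C9 expressed in SF9 cells, fluorogenic substrate, fluorescence read 0.75 h after dosing. Chemicals first run in duplicate at 10 uM, with actives followed in concentration series; loss of signal versus acetonitrile baseline.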
# [2] = target: Cytochrome P450 3A4 (Homo sapiens) (UniProt P08684); test: NVS_ADME_hCYP3A4: NovaScreen (NVS) CYP450-related Enzyme Activity (ADME) Assay for human CYP3A4 (AID 2283110)
# Outline: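 Recombinant CYP3A4 from insect cells, fluorescence enzyme read-out, 0.33 h after chemical addition. Acetonitrile = negative control/baseline. Primary HTS: 10 uM in duplicate; actives re-tested in concentration series.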
# [3] = target: human CYP4F12, CYP4F12 (gene 66002) (UniProt Q9HCS2); test: NVS_ADME_hCYP4F12: NovaScreen (NVS) CYP450-related Enzyme Activity (ADME) Assay for human CYP4F12 (AID 2283111)
# Outline: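 Recombinant enzyme with a fluorescent substrate, signal read at 0.5 h post-dose; activity loss analysed relative to acetonitrile. Compounds first run in duplicate at 10 uM, with follow-up concentration-response testing of actives.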
# [4] = target: rat CYP2A1, Cyp2a1 (gene 24894) (UniProt P11711); test: NVS_ADME_rCYP2A1: NovaScreen (NVS) CYP450-related Enzyme Activity (ADME) Assay for rat CYP2A1 (AID 2283114; active means hit-call score of the fitted dose curve at least 0.9, where 1 is the maximum; inactive means score below 0.9)
# Outline: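 Cell-free fluorescence enzyme-activity read on recombinant rat CYP2A1, taken 0.75 h post-dosing. Compounds were screened in duplicate at 10 uM, then hits tested in concentration series (max 20 uM); inhibition scored relative to acetonitrile baseline.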
# [5] = tested on: rat CYP3A1, gene 25642; test: NVS_ADME_rCYP3A1: NovaScreen (NVS) CYP450-related Enzyme Activity (ADME) Assay for rat CYP3A1 (AID 2283126)
# Outline: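 Compounds went first at 10 uM duplicate, then to series with 20 uM maximum. Fluorescence from substrate turnover by the recombinant enzyme was measured 0.5 h post-dosing, inhibition scored against acetonitrile vehicle.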
# [6] = target: rat CYP1A2, Cyp1a2 (gene 24297) (UniProt P04799); test: NVS_ADME_rCYP1A2: NovaScreen (NVS) CYP450-related Enzyme Activity (ADME) Assay for rat CYP1A2 (AID 2283115)
# Outline: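 Primary testing ran in duplicate at 10 uM, with actives re-tested across concentration series. Fluorescence intensity from substrate turnover by recombinant protein, measured 1 hour post-dosing, with signal loss scored against acetonitrile vehicle.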
# [7] = target: rat CYP2A2, Cyp2a2 (gene 24895) (UniProt P15149); test: NVS_ADME_rCYP2A2: NovaScreen (NVS) CYP450-related Enzyme Activity (ADME) Assay for rat CYP2A2 (AID 2283116)
# Experimental: NVS_ADME_rCYP2A2 is a biochemical, single-readout assay that uses extracted gene-proteins in a cell-free assay. Measurements were taken 0.2 hour after chemical dosing in a 96-well plate.NVS_ADME_rCYP2A2 is one of one assay component(s) measured or calculated from the NVS_ADME_rCYP2A2 assay. It is designed to make measurements of enzyme activity, a form of enzyme reporter, as detected with fluorescence intensity signals by Fluorescence technology.Data from the assay component NVS_ADME_rCYP2A2 was analyzed into 1 assay endpoint. This assay endpoint, NVS_ADME_rCYP2A2, was analyzed in the positive analysis fitting direction relative to Acetonitrile as the negative control and baseline of activity. Using a type of enzyme reporter, loss-of-signal activity can be used to understand changes in the enzymatic activity as they relate to the gene Cyp2a2. Furthermore, this assay endpoint can be referred to as a primary readout, because this assay has produced multiple assay endpoints where this one serves a enzymatic activity function. To generalize the intended target to other relatable targets, this assay endpoint is annotated to the cyp intended target family, where the subfamily is xenobiotic metabolism. […]
# [8] = target: rat CYP2C11, Cyp2c11 (gene 29277) (UniProt P08683); test: NVS_ADME_rCYP2C11: NovaScreen (NVS) CYP450-related Enzyme Activity (ADME) Assay for rat CYP2C11 (AID 2283118)
# Outline: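 Screened first at 10 uM in duplicate, hits followed by concentration-response. Recombinant rat enzyme activity monitored by fluorescence 0.33 h post-dosing, normalised to acetonitrile negative control.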
# [9] = target: rat CYP2C13, Cyp2c13 (gene 171521) (UniProt P20814); test: NVS_ADME_rCYP2C13: NovaScreen (NVS) CYP450-related Enzyme Activity (ADME) Assay for rat CYP2C13 (AID 2283121)
# Outline: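 Inhibition is read as decreased fluorescent product formation, referenced to acetonitrile vehicle. Cell-free recombinant rat Cyp2c13 reaction ran 0.75 hour; compounds first at 10 uM in duplicate, then concentration series for actives.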
# Sequence of human CYP2C9, CYP2C9 (gene 1559) (P11712 whole entry, looked up): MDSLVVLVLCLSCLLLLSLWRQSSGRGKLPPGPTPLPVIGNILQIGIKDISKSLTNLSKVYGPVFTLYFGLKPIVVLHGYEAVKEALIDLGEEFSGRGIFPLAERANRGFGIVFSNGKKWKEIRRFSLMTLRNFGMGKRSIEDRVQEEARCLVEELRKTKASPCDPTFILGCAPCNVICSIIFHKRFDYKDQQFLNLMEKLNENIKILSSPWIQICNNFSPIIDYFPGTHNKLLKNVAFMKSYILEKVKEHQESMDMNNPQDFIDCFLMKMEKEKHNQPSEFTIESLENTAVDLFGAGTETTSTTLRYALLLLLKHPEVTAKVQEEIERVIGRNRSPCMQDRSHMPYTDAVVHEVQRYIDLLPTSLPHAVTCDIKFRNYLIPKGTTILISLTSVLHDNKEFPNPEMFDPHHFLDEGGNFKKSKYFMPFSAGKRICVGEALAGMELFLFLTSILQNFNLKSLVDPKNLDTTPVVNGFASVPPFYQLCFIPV
# Sequence of rat CYP2A1, Cyp2a1 (gene 24894) (P11711 whole entry, looked up): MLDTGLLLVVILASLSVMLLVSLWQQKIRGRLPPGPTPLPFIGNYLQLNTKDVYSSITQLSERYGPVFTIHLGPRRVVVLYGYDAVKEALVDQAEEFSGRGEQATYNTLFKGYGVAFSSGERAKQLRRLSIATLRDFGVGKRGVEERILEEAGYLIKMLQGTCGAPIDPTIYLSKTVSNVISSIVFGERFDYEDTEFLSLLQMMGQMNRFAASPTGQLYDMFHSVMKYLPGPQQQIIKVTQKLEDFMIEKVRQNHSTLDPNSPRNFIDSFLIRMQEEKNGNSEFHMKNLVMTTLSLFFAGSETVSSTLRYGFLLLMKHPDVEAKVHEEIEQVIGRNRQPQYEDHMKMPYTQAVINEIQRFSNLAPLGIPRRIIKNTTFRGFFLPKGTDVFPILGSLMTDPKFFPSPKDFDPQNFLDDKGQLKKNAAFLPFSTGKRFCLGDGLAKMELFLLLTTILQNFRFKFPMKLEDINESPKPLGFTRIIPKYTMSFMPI
# Sequence of rat CYP2C13, Cyp2c13 (gene 171521) (P20814 whole entry, looked up): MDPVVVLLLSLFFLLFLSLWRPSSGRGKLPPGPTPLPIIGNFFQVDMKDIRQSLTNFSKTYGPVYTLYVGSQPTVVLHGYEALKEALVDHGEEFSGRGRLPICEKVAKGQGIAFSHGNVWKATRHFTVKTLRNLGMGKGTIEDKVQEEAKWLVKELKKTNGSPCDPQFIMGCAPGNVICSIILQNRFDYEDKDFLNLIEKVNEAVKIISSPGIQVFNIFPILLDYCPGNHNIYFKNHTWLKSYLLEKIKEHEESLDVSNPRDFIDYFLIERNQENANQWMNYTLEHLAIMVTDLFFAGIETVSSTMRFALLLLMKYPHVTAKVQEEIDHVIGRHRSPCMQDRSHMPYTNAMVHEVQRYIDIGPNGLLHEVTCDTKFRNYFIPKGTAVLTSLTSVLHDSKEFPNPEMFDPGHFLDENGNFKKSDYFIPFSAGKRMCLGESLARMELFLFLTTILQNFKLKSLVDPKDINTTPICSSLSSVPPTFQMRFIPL
# Sequence of Cytochrome P450 3A4 (Homo sapiens) (P08684 whole entry, looked up): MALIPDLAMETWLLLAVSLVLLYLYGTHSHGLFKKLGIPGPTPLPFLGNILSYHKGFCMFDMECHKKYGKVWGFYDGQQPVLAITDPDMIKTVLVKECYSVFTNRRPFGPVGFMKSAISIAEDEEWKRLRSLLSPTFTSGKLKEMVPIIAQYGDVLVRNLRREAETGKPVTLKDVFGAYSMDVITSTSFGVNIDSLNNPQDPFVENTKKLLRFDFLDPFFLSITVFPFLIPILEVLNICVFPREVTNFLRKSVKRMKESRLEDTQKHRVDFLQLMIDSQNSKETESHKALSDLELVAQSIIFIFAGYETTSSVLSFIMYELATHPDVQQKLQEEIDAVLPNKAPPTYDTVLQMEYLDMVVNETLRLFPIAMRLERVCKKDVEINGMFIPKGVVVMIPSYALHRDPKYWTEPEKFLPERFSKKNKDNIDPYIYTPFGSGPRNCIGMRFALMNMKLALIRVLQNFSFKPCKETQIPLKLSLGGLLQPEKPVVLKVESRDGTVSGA
# Sequence of rat CYP2C11, Cyp2c11 (gene 29277) (P08683 whole entry, looked up): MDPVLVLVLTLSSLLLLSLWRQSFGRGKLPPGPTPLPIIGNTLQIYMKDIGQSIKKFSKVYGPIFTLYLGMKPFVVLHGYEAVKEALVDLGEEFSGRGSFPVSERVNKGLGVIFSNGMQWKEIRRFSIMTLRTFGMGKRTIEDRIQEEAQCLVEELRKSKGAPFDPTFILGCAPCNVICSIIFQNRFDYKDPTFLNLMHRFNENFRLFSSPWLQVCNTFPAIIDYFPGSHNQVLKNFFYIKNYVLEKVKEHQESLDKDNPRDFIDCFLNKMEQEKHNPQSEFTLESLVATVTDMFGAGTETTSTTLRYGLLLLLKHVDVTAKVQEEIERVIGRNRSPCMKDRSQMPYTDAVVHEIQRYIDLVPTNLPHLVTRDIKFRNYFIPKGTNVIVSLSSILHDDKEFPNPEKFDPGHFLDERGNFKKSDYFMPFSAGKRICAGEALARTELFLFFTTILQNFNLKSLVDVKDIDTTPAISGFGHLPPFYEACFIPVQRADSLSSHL
# Sequence of rat CYP2A2, Cyp2a2 (gene 24895) (P15149 whole entry, looked up): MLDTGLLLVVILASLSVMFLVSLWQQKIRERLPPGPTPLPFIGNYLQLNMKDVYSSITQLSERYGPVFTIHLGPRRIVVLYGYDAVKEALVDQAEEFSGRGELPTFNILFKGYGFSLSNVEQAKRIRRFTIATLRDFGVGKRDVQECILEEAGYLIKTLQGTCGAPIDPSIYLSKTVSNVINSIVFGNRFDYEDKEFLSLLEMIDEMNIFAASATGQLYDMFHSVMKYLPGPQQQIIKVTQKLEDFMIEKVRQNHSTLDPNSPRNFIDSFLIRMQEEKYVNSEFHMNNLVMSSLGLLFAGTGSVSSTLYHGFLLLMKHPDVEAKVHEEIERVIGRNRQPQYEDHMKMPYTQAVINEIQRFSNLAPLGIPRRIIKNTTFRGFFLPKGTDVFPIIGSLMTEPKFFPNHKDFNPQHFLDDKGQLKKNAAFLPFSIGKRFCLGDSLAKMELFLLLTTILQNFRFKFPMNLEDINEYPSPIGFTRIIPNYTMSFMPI
# Sequence of human CYP4F12, CYP4F12 (gene 66002) (Q9HCS2 whole entry, looked up): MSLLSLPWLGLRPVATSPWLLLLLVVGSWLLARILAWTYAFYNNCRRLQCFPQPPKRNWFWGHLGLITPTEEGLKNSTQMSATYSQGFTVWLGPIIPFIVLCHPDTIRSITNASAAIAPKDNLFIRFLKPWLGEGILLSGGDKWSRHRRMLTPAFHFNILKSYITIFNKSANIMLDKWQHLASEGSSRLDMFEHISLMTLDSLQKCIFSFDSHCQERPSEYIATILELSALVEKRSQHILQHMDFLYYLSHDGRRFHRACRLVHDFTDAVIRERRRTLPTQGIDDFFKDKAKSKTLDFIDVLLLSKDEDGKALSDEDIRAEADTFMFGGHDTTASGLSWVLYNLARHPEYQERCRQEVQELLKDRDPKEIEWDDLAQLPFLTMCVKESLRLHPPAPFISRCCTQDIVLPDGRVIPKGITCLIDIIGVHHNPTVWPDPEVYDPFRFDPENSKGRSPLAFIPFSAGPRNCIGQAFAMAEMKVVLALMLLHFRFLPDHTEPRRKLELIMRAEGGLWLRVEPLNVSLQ
# Sequence of rat CYP1A2, Cyp1a2 (gene 24297) (P04799 whole entry, looked up): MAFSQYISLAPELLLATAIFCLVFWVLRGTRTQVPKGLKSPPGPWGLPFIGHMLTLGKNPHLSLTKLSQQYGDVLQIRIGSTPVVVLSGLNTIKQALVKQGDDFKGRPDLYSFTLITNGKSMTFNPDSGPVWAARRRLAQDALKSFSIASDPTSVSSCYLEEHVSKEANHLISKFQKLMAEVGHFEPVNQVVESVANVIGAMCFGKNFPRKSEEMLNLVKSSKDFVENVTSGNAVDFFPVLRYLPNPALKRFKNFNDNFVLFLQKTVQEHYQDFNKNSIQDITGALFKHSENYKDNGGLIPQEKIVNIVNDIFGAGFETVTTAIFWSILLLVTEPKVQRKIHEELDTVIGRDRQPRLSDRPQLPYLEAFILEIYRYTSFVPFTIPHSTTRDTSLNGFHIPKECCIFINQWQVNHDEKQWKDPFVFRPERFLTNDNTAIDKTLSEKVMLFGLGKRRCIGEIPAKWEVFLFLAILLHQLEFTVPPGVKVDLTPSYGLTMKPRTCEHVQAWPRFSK
smiles,measurement,setting,value
Cc1cc(C(C)(C)c2ccc(O)c(C)c2)ccc1O,AC50,[1],0.942 µM (active)
same,outcome,[2],inactive
Oc1ccc(Cc2ccc(O)cc2)cc1,AC50,[1],0.321 µM (active)
Oc1cc(Cl)c(Cl)cc1Cl,AC50,[3],0.605 µM (active)
COC(=O)Nc1cccc(OC(=O)Nc2cccc(C)c2)c1,AC50,[4],3.46 µM (active)
same,AC50,[5],11.4 µM (active)
CC(C)(c1ccccc1)c1cc(-n2nc3ccccc3n2)c(O)c(C(C)(C)c2ccccc2)c1,outcome,[6],inactive
O=C(O)COc1ccc(Cl)cc1,outcome,[7],inactive
CC1(C)[C@H](C(=O)O[C@H](C#N)c2cccc(Oc3ccccc3)c2)[C@@H]1/C=C(\Cl)C(F)(F)F,outcome,[8],inactive
same,outcome,[9],inactive
same,outcome,[5],inactive
